Screens as filed in PubChem BioAssay.
ELG1 DNA repair – qHTS screen for small molecules that inhibit ELG1-dependent DNA repair in human embryonic kidney (HEK293T) cells expressing luciferase-tagged ELG1. Potency, µM (titrated, usually from 46.1 µM), for inactives: at the highest dose activity change, negative = inhibition, hits mostly inhibitors. hit rate 2.3% among 330,000. HEK293T ELG1-luciferase reporter, luminescence, 16 h; DNA damage induced by 5-fluorouridine; further: potency means the concentration at half of the fitted maximal effect; nearly all actives have a fitted effect of over 55% in size
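Luminescence from the luciferase reporter, measured 30 min after ONE-Glo reagent at room temperature, was the read-out. Beforehand, 2,000 cells per well were exposed for 16 hr at 37 °C to 5-fluorouridine together with compound or vehicle.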
TSHR antagonist – Antagonists of the Thyroid Stimulating Hormone Receptor: HTS campaign | Thyrotropin receptor (Homo sapiens), P16473 | TSHR-expressing cells, TSH-stimulated cAMP HTRF, 2 h; active compounds read low | activity change, negative = inhibition, % at 11.5 µM | hit rate 0.2% among 330,000;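 active means activity change below a set negative limit, meaning inhibition stronger than a set level, cut at about -70% in these data; inconclusive means activity change between two set negative limits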
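Read-out is FRET at 665 nm (cryptate excitation 337 nm) from a cryptate-tagged anti-cAMP antibody, competed by cell cAMP against cAMP-d2. Compounds are tested on freshly harvested TSHR cells challenged with 4nM TSH (EC80) for 2 hours at 37 deg C.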
Gal4-VP16 FLuc – VP16 counterscreen qHTS for inhibitors of ROR gamma transcriptional activity | Drosophila S2 Gal4-VP16 UAS-luciferase, luminescence, 20 h | Potency, µM (series often up to 53.6 µM), inactives show at the top dose activity, negative = inhibition, usual class: inhibitors | hit rate 3.5% among 310,000;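 further: Gal4-VP16 expression switched on by copper sulfate through the metallothionein promoter; potency means the concentration at half of the fitted maximal effect; nearly all actives have a fitted effect of over 50% in size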
RORgamma inh – qHTS for inhibitors of ROR gamma transcriptional activity. hit rate 5.4% among 310,000. AID 2551, 2010. Drosophila S2 Gal4-RORgamma UAS-luciferase reporter, 20 h. Potency, µM (highest dose often 53.6 µM), without a hit: at the highest dose activity change, negative = inhibition, most hits filed as inhibitors; further: potency means the concentration at half of the fitted maximal effect; nearly all actives have a fitted effect of over 60% in size
Target sequence (P51450 whole entry, looked up, the tested form may be a part): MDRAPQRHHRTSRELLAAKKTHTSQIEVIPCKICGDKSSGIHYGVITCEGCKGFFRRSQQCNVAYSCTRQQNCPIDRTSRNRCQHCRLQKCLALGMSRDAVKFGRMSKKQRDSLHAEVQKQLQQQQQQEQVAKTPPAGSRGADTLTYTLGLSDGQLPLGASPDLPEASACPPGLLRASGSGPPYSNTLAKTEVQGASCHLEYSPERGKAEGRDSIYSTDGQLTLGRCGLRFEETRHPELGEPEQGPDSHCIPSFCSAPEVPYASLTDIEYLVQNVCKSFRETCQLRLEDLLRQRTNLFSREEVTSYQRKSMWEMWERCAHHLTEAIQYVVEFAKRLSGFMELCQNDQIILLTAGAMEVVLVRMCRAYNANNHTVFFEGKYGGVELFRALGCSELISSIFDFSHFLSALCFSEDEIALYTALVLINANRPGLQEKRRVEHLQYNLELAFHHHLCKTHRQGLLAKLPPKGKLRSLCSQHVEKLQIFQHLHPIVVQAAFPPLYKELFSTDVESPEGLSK
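Stable Schneider cell line, Gal4 DNA-binding domain fused to ROR gamma, UAS-luciferase. Cmpd 1 hr RT → CuSO4 700 uM final → 20 hr RT → luciferase reagent 10 min → luminescence.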
Coupling enz – qHTS Assay for Inhibitors of Fructose-1,6-bisphosphate Aldolase from Giardia Lamblia: Coupling assay counterscreen; hit rate 0.67% among 290,000; activity change, negative = inhibition, % at 58.2 µM, hits read low; AID 2472, 2010; coupling enzyme system counterscreen, AmpLite Red fluorescence; in the data active means activity change below about -30%
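Coupling enzymes only (glyceraldehyde-3-phosphate) + compound, at 57.5 uM final, 10 min RT; add substrate/coupling/AmpLite Red mix, 20 min RT; fluorescence ex 525/em 598 nm. Actives flag coupling-system interference.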
* = called active by the depositor; u = inconclusive; x = not tested or not shown; [ ] = remark or other dose. Rows were chosen to be rich in hits. Some 8% of all compounds tested hit in one or more screens of this group. Unless noted, the call rests on the fitted dose curve; in most records, active means well fitted curve in the direction sought with a large enough effect; inconclusive means small, poorly fitted or top-dose-only effect, or another doubt; inactive means no such curve, though single readings can be large; an effect the other way counts as inactive or inconclusive. On the % scale 0 is the no-effect control and ±100 the full control effect.

SMILES	ELG1 DNA repair	TSHR antagonist	Gal4-VP16 FLuc	RORgamma inh	Coupling enz
CSc1cnn(Cc2ccccc2)c(=O)c1SCc1ccccc1	6%	-41	2.5µM*	0.56µM*	-4
Cc1ccc(C)c(NC(=S)NNC(=O)c2ccco2)c1	11%	4	-7%	2.2µM*	-1
CCOC(=O)C1CCN(c2c([N+](=O)[O-])c(C(Cl)Cl)nn2-c2ccccc2)CC1	-4%	-40	0%	32%	-2
O=C(CSc1nc(-c2ccccc2)nc2ccccc12)Nc1nccs1	1%	38	u	11µM*	3
Cn1ccc(C(=O)Nc2ccc3c(c2)OCCO3)n1	u	-3	u	7.9µM*	-1
COc1ccccc1Nc1ncc(C(=O)N2CCN(Cc3ccc(OC)c(OC)c3OC)CC2)c2ccccc12	u	-12	22%	43%	0
O=C(O)c1ccc(N2CC3CC(C2)c2cccc(=O)n2C3)c(NC(=S)Nc2ccc(Br)cc2)c1 (stereo not given)	-1%	8	-7%	u	-3
Cc1ccc2nc(NC(=O)C3CC3C)sc2c1 (stereo not given)	u	-22	-13%	7.1µM*	2
CC(OC(=O)CCC(=O)c1ccc(F)cc1)C(=O)NC1CCCCC1C (stereo not given)	3%	7	-2%	-26%	x
COc1ccc(N2CSC3=C(C#N)C(c4cc(OC)c(OC)cc4OC)CC(=O)N3C2)c(OC)c1 (stereo not given)	-21%	-4	4%	13µM*	-48*
N#Cc1cnn2c(-c3cccc([N+](=O)[O-])c3)ccnc12	22%	3	x	x	x
NC(=O)CCCc1nc(-c2ccccc2)no1	17%	-4	-14%	-1%	4
CC1(C)C2CC[C@]1(C)[C@@H](O)C2	x	x	-3%	9%	x
CC1=C(C(=O)OCCOc2ccccc2)C(c2ccsc2)NC(=O)N1C (stereo not given)	23µM*	-21	-3%	u	-1
CCN(CCCCOC(=O)c1ccc(OC)c(OC)c1)[C@@H](C)Cc1ccc(OC)cc1	x	x	3%[17 µM]	-16%[2.98 µM]	3
Brc1ccc(CNc2ccc3ncccc3c2)cc1	u	u	7.1µM*	u	-9
NC(=S)N/N=C/c1ccc(-c2cc(Cl)c(Cl)cc2Cl)o1	2%	-11	1.1µM*	0.56µM*	-4
O=C(NCCc1cnc[nH]1)c1ccc(-c2ccccc2)cc1	u	4	20%	9%	1
COc1ccc(SCC(Cc2ccccc2)N2CCN(CC(C)C)CCC2=O)cc1 (stereo not given)	x	x	u	u	6
C=C(C)Cn1c(-c2ccccc2)nc2ccccc21	4%	0	u	14µM*	5
COc1ccccc1NC(=S)NC(=O)CCc1ccccc1	0%	4	10µM*	13µM*	x
COC(=O)c1[nH]c2ccc(C)cc2c1NC(=O)CN1CCN(c2ccc(F)cc2)CC1	9.2µM*	-3	13µM*	-43%	-5
Cc1cc2c(s1)c1c(C)nn(Cc3ccccc3F)c(=O)c1n2C	x	7	x	x	x
COc1ccc(-c2cc(-c3nnc(COC(=O)CC4CCCC4)o3)c3ccccc3n2)cc1OC	21µM*	-2	5%	15%	1
CN1C(=O)/C(=C/c2ccco2)SC1=Nc1ccc(N2CCOCC2)cc1	u	0	4%	-29%	-1
SMILES	ELG1 DNA repair	TSHR antagonist	Gal4-VP16 FLuc	RORgamma inh	Coupling enz
Cc1ccc(CN2CC(C(=O)NCCCSc3ccccc3)CC2=O)cc1 (stereo not given)	3%	-16	-9%	-1%	x
COc1cccc([C@H]2Oc3ccc(OC)cc3/C(=N\OC[C@@H](O)[C@@H]3O[C@@H]4OC(C)(C)O[C@@H]4[C@H]3O)[C@@H]2O)c1	x	x	29%[10 µM]	2%[10 µM]	2
COc1ccc(/C=C/C(=O)Nc2ccccc2C(=O)O)cc1OC	u	-19	7.9µM*	3.5µM*	6
CC1CN(S(=O)(=O)c2ccc(C(=O)Nc3nncs3)cc2)CC(C)O1 (stereo not given)	8%	-13	x	x	x
Cc1nc(Nc2ccc(C(=O)O)cc2)nc(Nc2ccc(C(=O)O)cc2)c1[N+](=O)[O-]	5%	-6	-7%	u	1
O=C1Oc2ccccc2C(=O)C1C(CC(O)c1ccc(-c2ccc(Br)cc2)cc1)c1ccccc1 (stereo not given)	x	x	-9%	u	x
CCC(C)(C)c1ccc(OCCCC[n+]2cccc(C)c2)c(C(C)(C)CC)c1	7.3µM*	-18	13µM*	u	0
c1ccc2oc(SCc3cn4ccccc4n3)nc2c1	u	3	16µM*	8.9µM*	2
CC1CN(C(=O)CCNC(=O)c2ccc(Br)cc2)CC(C)O1 (stereo not given)	17%	0	x	x	x
N=c1c(C(=O)NCCc2ccccc2)cc2c(=O)n3ccccc3nc2n1Cc1ccco1	21µM*	-18	-22%	19%	3
CN(Cc1nc2ccccc2n1C)C(=O)c1ccco1	-7%	57	-1%	-25%	x
Cc1cccc2cc(CN(Cc3cccs3)C(=S)NCC3CCCO3)c(=O)[nH]c12 (stereo not given)	16µM*	0	-13%	29%	-5
O=C(CSCCO)Nc1ccc(C23CC4CC(CC(C4)C2)C3)cc1	u	-10	8.9µM*	-2%	4
COc1ccc(OCCn2cnc3ccccc32)cc1	-6%	-5	-5%	35%	0
CC(C)N(CCn1c(=S)[nH]c2ccccc2c1=O)C(C)C	8%	-2	-2%	u	1
Cn1c(SCC(=O)NNC(=O)Nc2ccccc2)nnc1-c1ccccc1	-3%	-6	4%	-6%	-1
N#Cc1ccccc1OCC(=O)NC(=O)NC1CCS(=O)(=O)C1 (stereo not given)	u	1	x	x	x
CCOc1ccccc1Nc1nc(-c2sc(NC(=O)c3cccc(Cl)c3)nc2C)cs1	3%	11	-28%	11µM*	2
O=C(Nc1ncc(Br)s1)C(Cc1ccccc1)n1cccc1 (stereo not given)	u	-19	u	13µM*	-1
O=C(/C=C/c1ccco1)NC(=S)Nc1cccc(C(=O)O)c1	u	-14	-5%	-6%	-2
CC(=O)Nc1ccc(NC(=O)COC(=O)/C(=C/c2ccccc2)n2nnnc2C)cc1	u	6	u	16µM*	x
CCOC(=O)Cc1csc(NC(=O)CSc2nnc(-c3ccc(F)cc3)o2)n1	11%	-13	u	4µM*	-1
CCOC(=O)c1[nH]c(Cc2[nH]c(C(=O)OCC)c(C)c2CCC(=O)OC)c(CCC(=O)OC)c1C	18µM*	-1	3%	17%	-5
CC(C)(C)[C@H]1C=C(C(=O)N2CCN(Cc3ccc4c(c3)OCO4)CC2)O[C@@H](OCc2ccc(CO)cc2)C1	5.2µM*	3	0%	2%	-1
CCOC(=O)c1c(C)nc2sc3c(=O)[nH]cnc3c2c1-c1ccc(OC)cc1	21µM*	9	-2%	2%	12
